Sampled rows, rich in hits. Any-hit rate of the full collection: about 3.7%.
GLP1R inv ag – GLP-1 receptor (human) inverse agonism; Potency, µM (doses to about 38.3 µM), for inactives: at the highest dose activity change, negative = inhibition, actives largely listed as inhibitors; hit rate 1.6% among 410,000; HEK293 GLP-1R CRE-luciferase, luminescence, 24 h; GLP-1R form is constitutively active; AID 624417; note: potency is the fitted concentration of half-maximal effect; % is set by controls: 0 for no effect and ±100 for the full control effect; nearly all actives have a fitted effect of over 55% in size
Target sequence (P43220 whole entry, looked up): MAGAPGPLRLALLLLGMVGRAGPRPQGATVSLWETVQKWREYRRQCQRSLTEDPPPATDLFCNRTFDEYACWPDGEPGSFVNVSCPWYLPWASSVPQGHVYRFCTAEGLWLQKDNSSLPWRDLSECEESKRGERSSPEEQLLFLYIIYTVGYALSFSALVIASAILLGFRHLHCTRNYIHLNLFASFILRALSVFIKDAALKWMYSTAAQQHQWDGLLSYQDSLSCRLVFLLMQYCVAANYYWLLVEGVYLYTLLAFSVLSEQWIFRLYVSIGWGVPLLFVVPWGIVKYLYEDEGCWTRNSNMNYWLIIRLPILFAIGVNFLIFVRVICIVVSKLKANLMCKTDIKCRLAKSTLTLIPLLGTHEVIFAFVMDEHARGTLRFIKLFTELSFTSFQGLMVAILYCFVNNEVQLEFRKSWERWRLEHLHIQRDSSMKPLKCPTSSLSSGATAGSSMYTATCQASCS
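Constitutively active GLP-1R drives a cAMP-responsive luciferase in stably transfected HEK293 cells; test compounds are added after overnight (12 h) attachment and left 24 hr, and signal loss in luminescence marks inhibition.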
HepG2 tox-1 – kills HepG2 cells in TGF-b inhibitor counter-screen; hit rate 0.76% among 410,000; HepG2 CAGA-GFP viability, ATP luminescence, 18 h; Potency, µM (doses to about 46.1 µM), without a hit: at the top dose activity change, negative = cytotoxicity, hits mostly cytotoxic; note: potency is the fitted concentration of half-maximal effect
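CellTiter-Glo luminescence gave cytotoxicity after 18 hours at 37 degrees C. The cells were HepG2 CAGA-GFP in 1% FBS DMEM, stimulated with 500 pg/mL TGF-beta after compound addition. %Activity was normalised to no-cell wells (complete cell-killing) and DMSO (no toxicity), and curves were fitted and classified.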
TGFb inhibitor – TGF-b pathway inhibition; HepG2 CAGA-GFP TGF-b/SMAD3 reporter, GFP fluorescence, 18 h; TGF-beta stimulated, 500 pg/mL final; Potency, µM (top dose mostly 46.1 µM), for inactives: top-dose activity, negative = inhibition, actives largely listed as inhibitors; hit rate 1.2% among 410,000; note: potency is the fitted concentration of half-maximal effect; % is set by controls: 0 for no effect and ±100 for the full control effect; nearly all actives have a fitted effect of over 65% in size
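Inhibition of TGF-beta-driven CAGA-GFP reporter expression in HEPG2 cells is measured by cellular GFP fluorescence after 18 h stimulation with 500 pg/mL recombinant TGF-beta in 1% FBS medium at 37 degrees C.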
GLP1R ag – activates the human GLP-1 receptor; P43220; Potency, µM (highest dose often 45.6 µM), for inactives: at the highest dose activation, most hits filed as activators; HEK293 GLP-1R CRE-luciferase, luminescence, 4-6 h; cells express a hypersensitive GLP-1R form; hit rate 0.007% among 380,000; note: potency is the fitted concentration of half-maximal effect; % of control where 0% means no effect
ATXN2 expr inh – reduces ATXN2 reporter expression in HEK-293 cells; HEK-293 ATXN2-luciferase reporter, luminescence, 24 h; hit rate 0.72% among 360,000; Potency, µM (top dose mostly 57 µM), inactives show at the highest dose activity change, negative = inhibition, actives largely listed as inhibitors; note: potency is the fitted concentration of half-maximal effect; % is set by controls: 0 for no effect and ±100 for the full control effect; nearly all actives have a fitted effect of over 55% in size
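ATXN2-luciferase reporter cells (luciferase flanked by upstream and downstream ATXN2 gene portions) were treated 24 h at 37 °C with compounds at up to 57 uM. SteadyGlo luminescence gave expression; GF-AFC fluorescence gave viability.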
S2 tox – reduces viability in counter-screen for ATXN expression inhibitors. S2 cells (HEK-293 line with an ATXN2-luciferase reporter) viability, CellTiter-Fluor protease fluorescence, 24 h. Potency, µM (series often up to 56.7 µM), usual class: cytotoxic. hit rate 0.49% among 400,000. AID 651635; note: potency is the fitted concentration of half-maximal effect; nearly all actives have a fitted effect of over 40% in size
TGFb CAGA inh – TGF-b pathway inhibition, cherry-pick retest; shares compounds with TGFb inhibitor; HepG2 CAGA-GFP TGF-b reporter, GFP fluorescence, 18 h; cells stimulated with TGF-beta, 500 pg/mL; Potency, µM (highest dose often 46.1 µM), for inactives: top-dose activity, negative = inhibition, hits mostly inhibitors; hit rate 63% among 1,600; AID 720534; note: potency is the fitted concentration of half-maximal effect; % is set by controls: 0 for no effect and ±100 for the full control effect; nearly all actives have a fitted effect of over 65% in size
HepG2 tox-2 – HepG2 cytotoxicity, TGF-b inhibitor counterscreen. AID 720535. HepG2 CAGA-GFP viability, ATP luminescence, 18 h; cells stimulated with TGF-beta, 500 pg/mL. shares compounds with TGFb inhibitor. hit rate 27% among 1,600. Potency, µM (doses to about 46.1 µM), without a hit: at the highest dose activity, negative = cytotoxicity, most hits filed as inhibitors; note: potency is the fitted concentration of half-maximal effect; % is set by controls: 0 for no effect and ±100 for the full control effect; nearly all actives have a fitted effect of over 70% in size
CCL64 TGFb inh – blocks TGF-b signaling in CCL64 reporter cells | Potency, µM (series often up to 46.1 µM), inactives show at the highest dose activity, negative = inhibition, hits mostly inhibitors | shares compounds with TGFb inhibitor | CCL64 CAGA-GFP reporter, TGF-b stimulated, GFP fluorescence, 18 h | hit rate 41% among 1,600; note: potency is the fitted concentration of half-maximal effect; nearly all actives have a fitted effect of over 65% in size
COP TGFb inh – validation of TGF-b inhibitors in HepG2 COP promoter reporter. shares compounds with TGFb inhibitor. HepG2 COP-GFP TGF-b reporter, GFP fluorescence, 18 h; cells stimulated by added recombinant TGF-beta. Potency, µM (top dose mostly 46.1 µM), for the others: at the highest dose activity, negative = inhibition, usual class: inhibitors. hit rate 3% among 1,600; note: potency is the fitted concentration of half-maximal effect; nearly all actives have a fitted effect of over 70% in size
EBOV S4 ratio – Ebola virus entry blockers, screen 4 ratio channel. AC50, µM. hit rate 79% among 170. Ebola pseudovirus entry assay, ratio channel. shares compounds with ATXN2 expr inh; calls by dose curve
EBOV S4 blue – blocks Ebola virus entry, screen 4 blue channel readout | shares compounds with ATXN2 expr inh | Ebola virus entry assay, blue channel fluorescence ratio; Channel: blue | calls only | 170 tested, under 10 active | AID 1117309; call rule not given here
EBOV S4 green – blocks Ebola virus entry, screen 4 green channel readout; 170 tested, under 10 active; shares compounds with ATXN2 expr inh; calls only; Ebola virus entry reporter assay, green fluorescence channel; Channel: green; AID 1117316; call rule not given here
SK-N-SH 3D tox – kills SK-N-SH neuroblastoma spheroids in orthogonal 3D test | shares compounds with ATXN2 expr inh | SK-N-SH 3D spheroid viability, PI/Hoechst imaging, 72 h | Potency, µM (top dose mostly 30.7 µM), usual class: inhibitors | hit rate 70% among 65 | AID 1347135
SJ-GBM2 3D tox – SJ-GBM2 spheroid viability loss, orthogonal 3D screen | SJ-GBM2 3D spheroid viability, PI/Hoechst imaging, 72 h | Potency, µM (doses to about 30.7 µM), most hits filed as inhibitors | hit rate 80% among 65 | shares compounds with ATXN2 expr inh
Daoy 3D tox – reduced viability of Daoy 3D spheroids, orthogonal test; Potency, µM (highest dose often 30.7 µM), usual class: inhibitors; AID 1347137; hit rate 50% among 65; Daoy 3D spheroid viability, PI/Hoechst imaging, 72 h; shares compounds with ATXN2 expr inh
TC32 3D casp – activates caspase in TC32 3D spheroids; shares compounds with ATXN2 expr inh; TC32 3D spheroids, caspase-3/7 fluorescence imaging, 24 h; Potency, µM (series often up to 30.7 µM), actives largely listed as inhibitors; hit rate 30% among 65; AID 1347138
TC32 spheroid – kills TC32 spheroids in orthogonal 3D test; hit rate 60% among 65; Potency, µM (highest dose often 30.7 µM), usual class: inhibitors; shares compounds with ATXN2 expr inh; AID 1347139; TC32 3D spheroid viability, PI/Hoechst imaging, 72 h
MG63 3D tox – reduced viability of MG-63 (6-TG R) 3D spheroids, orthogonal test. shares compounds with ATXN2 expr inh. MG-63 (6-TG R) 3D spheroid viability, PI/Hoechst imaging, 72 h. Potency, µM (highest dose often 30.7 µM), most hits filed as inhibitors. hit rate 50% among 65
RD 3D tox – RD 3D spheroid viability loss; shares compounds with ATXN2 expr inh; RD rhabdomyosarcoma 3D spheroid viability, PI/Hoechst imaging, 72 h; Potency, µM (top dose mostly 30.7 µM), usual class: inhibitors; hit rate 50% among 65; AID 1347141
* = called active by the depositor; i = inactive; ? = inconclusive; nt = no result given; ! = not active in a repeat. Unless noted, calls come from the whole dose curve; as a rule, active = well fitted curve in the direction sought with a large enough effect; inconclusive = small, poorly fitted or top-dose-only effect, or another doubt; inactive = no such curve, though single readings can be large; an effect the other way counts as inactive or inconclusive.

SMILES	GLP1R inv ag	HepG2 tox-1	TGFb inhibitor	GLP1R ag	ATXN2 expr inh	S2 tox	others
C=C1C=C(C(F)F)n2ncc(C(=O)NCc3ccccc3F)c2N1	nt	-7.8%	-4.1%	nt	nt	nt
Cc1ccc([C@H]2C[C@H](n3cc(C4CC4)nn3)[C@@H](O)CN2Cc2cccs2)cc1	?	-24.2%	-26.5%	0.6%	15.6%	?
CCCCCCCCN1C(=O)[C@H](CC(=O)NCCc2ccccc2OC)C[C@@]2(C(=O)OC)CCCCC=C12	?	nt	nt	-1.3%	?	nt
Cc1ccccc1S(=O)(=O)N(C)C[C@@H]1OCc2ccccc2-c2c(n(C)c3ccccc23)C(=O)N([C@H](C)CO)C[C@@H]1C	?	-32.0%	?	-0.5%	?	?
S=C(NCCc1ccccc1)N1Cc2cc(-c3ccccc3)ccc2-n2nncc2C1	?	-0.7%	?	-1.0%	-26.2%	?
O=C(Cn1c(=O)oc2cc(S(=O)(=O)NCc3ccccc3)ccc21)NCc1ccc(F)cc1	?	-46.5%	?	nt	-33.7%	?
CC1(C)N([O])C(c2ccc(C(=O)O)cc2)=[N+]([O-])C1(C)C	nt	4.5%	2.0%	nt	nt	nt
O=C1C(=Cc2cn(-c3ccccc3)nc2-c2ccc(OCc3ccc(Cl)cc3)cc2)SC(=S)N1CCS(=O)(=O)O	-7.0%	-14.3%	-13.6%	7.7%	7.3%	?
CCCCn1c(N)c(N(CCOC)C(=O)CCCn2c(=O)oc3ccccc32)c(=O)[nH]c1=O	4.3%	-18.4%	-8.1%	1.0%	-10.5%	i
CCCNC(=O)c1cc2c(c(-c3cccc(-c4cc5ccccc5o4)c3)n1)[C@H](CCO)N(C(=O)NC(C)C)C2	?	nt	nt	-4.6%	?	?
Nc1nc(F)nc2c1ncn2[C@@H]1O[C@H](CO)[C@@H](O)[C@@H]1O	-1.1%	-38.1%	0.501µM*	-3.5%	1.72µM*!	i	TGFb CAGA inh=0.461µM*;HepG2 tox-2=0.461µM*;CCL64 TGFb inh=-33.2%;COP TGFb inh=42.0%;SK-N-SH 3D tox=0.456µM*;SJ-GBM2 3D tox=0.287µM*;Daoy 3D tox=0.362µM*;TC32 3D casp=3.62µM*;TC32 spheroid=2.04µM*;MG63 3D tox=0.204µM*;RD 3D tox=1.44µM*
NC[C@H](O)c1ccc(O)c(O)c1	14.4%	-2.7%	-0.5%	?	-21.4%	i	EBOV S4 ratio=i;EBOV S4 blue=i;EBOV S4 green=i
CCc1ccc(-n2nc(C)c3c(C(=O)NCCc4ccc(OC)c(OC)c4)cc(C)nc32)cc1	?	-18.1%	-7.8%	nt	-31.0%	?
C[C@@H]1CNC(=O)c2c(C(=O)Nc3ccc(CNC(=O)OC(C)(C)C)cc3)ncn21	9.1%	-19.1%	?	13.8%	?	?
C[C@H]1CNCCc2ccc(Cl)cc21	nt	nt	nt	0.4%	-15.8%	i
COc1cccc(C(c2nnnn2Cc2ccccc2)N2CCC(n3c(=O)[nH]c4ccccc43)CC2)c1OC (configuration not stated)	?	-50.8%	?	-2.0%	?	?
CCc1ccccc1NC(=O)NNS(=O)(=O)c1cc(C)ccc1C	-26.0%	0.2%	84.9%	-2.2%	-11.4%	i
C#Cc1cccc(Nc2ncnc3cc(OCCOC)c(OCCOC)cc23)c1	nt	nt	nt	1.4%	?	?	EBOV S4 ratio=i;EBOV S4 blue=i;EBOV S4 green=i

Screening data as filed in PubChem BioAssay.
